62 molecules from the antibiotic and cytotoxicity screens of Wong et al. (2023) can be followed below.

SMILES strings stand for the structures. Screen size: about 39,000 compounds; about 500 (1.3%) were called active. Shown is part of a subset that was picked to be rich in actives.

The test relates to S. aureus RN4220. As to the kind of experiment: growth inhibition call (relative growth <= 0.2). Conditions: 50 µM.
As to `CCCNC(=O)N1[C@@H]2Cn3c(cccc3=O)[C@H]1[C@@H](C(=O)NCC(F)(F)F)[C@@H]2CO`, the growth inhibition call is “inactive”. For `O=C(N[C@H](c1ccc(Cl)cc1)c1ccsc1)C1CCN(Cc2ccc(Oc3ccccc3)cc2)CC1` the value was “inactive”; for `C[C@@H]1CN([C@H](C)CO)C(=O)c2cc(NC(=O)Nc3ccc(C(F)(F)F)cc3)ccc2O[C@@H](C)CCCCO[C@H]1CN(C)C(=O)C1CCCCC1`, “inactive”; for `CN(C)C(=O)c1ccc(-c2cccc(-c3nc(C(=O)NC4CCCC4)cc4c3[C@@H](CCO)N([S@](=O)C(C)(C)C)C4)c2)cc1`, “inactive”. For `CC(C)(C)[S@@+]([O-])N1Cc2cc(C(=O)NCc3ccc4c(c3)OCO4)nc(-c3ccc(-c4ccc(C#N)cc4)cc3)c2[C@H]1CCO` the value was “inactive”; for `C[C@@H](Oc1ccccc1Cl)c1nc2ccc(Cl)cc2[nH]1`, “active”; for `Cc1ccc(C(=O)N(CCCN)[C@@H](c2oc3cc(Cl)ccc3c(=O)c2Cc2ccccc2)C(C)C)cc1`, “inactive”. For `C[C@H]1CN([C@@H](C)CO)C(=O)Cc2cc(NC(=O)Nc3cccc4ccccc34)ccc2O[C@H]1CN(C)Cc1ccc(Oc2ccccc2)cc1` the value was “inactive”; for `C[C@@H]1CN([C@H](C)CO)C(=O)c2cc(NC(=O)Nc3ccccc3)ccc2O[C@@H](C)CCCCO[C@@H]1CN(C)Cc1ccccc1`, “inactive”; for `C[C@H]1CN([C@@H](C)CO)C(=O)CCCn2cc(nn2)CO[C@@H]1CN(C)C(=O)Nc1cccc(C(F)(F)F)c1`, “inactive”. For the molecule `Cn1cc(S(=O)(=O)N2CCN(c3ccc(F)cc3)CC2)c(=O)n(C)c1=O`, the growth inhibition call is “inactive”. In the case of `C[C@H](CO)N1C[C@H](C)[C@@H](CN(C)C(=O)C2CCCCC2)OCCCC[C@H](C)Oc2ccc(NC(=O)Nc3ccc(C(F)(F)F)cc3)cc2C1=O`, the growth inhibition call was “inactive”. In the case of `O=C(C[C@H]1CC=CCCC(=O)OCCNC1=O)NCCO`, the growth inhibition call was “inactive”. As to `Cc1ccc(-c2noc([C@H](C)c3ccc(CC(C)C)cc3)n2)cc1`, the growth inhibition call is “inactive”. Next, `Cc1cccnc1[C@@H](NC(=O)C1CCN(Cc2ccc(Oc3ccccc3)cc2)CC1)c1ccc(F)cc1`: “inactive”; `O=C(C[C@H]1CC[C@H]2[C@@H](COC[C@H](O)CN2C(=O)Nc2cccc(F)c2)O1)NCCCN1CCOCC1`: “inactive”; `O=C1OCCN1N=Cc1ccc([N+](=O)[O-])o1`: “active”.

As for `CC1COC2=C1C(=O)C(=O)c1c2ccc2c1CCCC2(C)C` (configuration not stated), the growth inhibition call is “active”. As to `C[C@H]1CN([C@@H](C)CO)C(=O)c2cc(C#Cc3ccccc3F)cnc2O[C@@H]1CN(C)C(=O)C1CCOCC1`, the growth inhibition call is “inactive”. In the case of `C[C@@]12CCC[C@](C)(C(=O)O[C@@H]3O[C@H](CO)[C@@H](O)[C@H](O)[C@H]3O)[C@@H]1CC[C@]13C[C@H](CC[C@@H]12)[C@](O)(CO)C3`, the growth inhibition call is “inactive”. For `O=C(C[C@H]1C[C@@H]2c3cc(NS(=O)(=O)c4ccc(F)cc4)ccc3O[C@@H]2[C@H](CO)O1)NCc1cccc(F)c1` the value was “inactive”. Next, `COc1ccc2c3c([nH]c2c1)[C@H](CO)N(C[C@]13CCN(CC1)Cc1ccc(cc1)F)C(=O)Nc1ccc(cc1)F`: “inactive”; `CO[C@H]1CN(C)C(=O)c2ccc(NS(C)(=O)=O)cc2OC[C@H](C)N(C(=O)c2ccc3c(c2)OCO3)C[C@@H]1C`: “inactive”; `COc1ccc2c3c([nH]c2c1)[C@H](CO)N(Cc1ccc(cc1)Cl)C[C@]13CN(CCc2ccccc2)C1`: “active”. Next, `C[C@@H]1CN([C@@H](C)CO)C(=O)c2ccccc2-c2ccccc2CO[C@H]1CN(C)Cc1ccccc1C(F)(F)F`: “active”; `COc1ccc(CN(C)C[C@@H]2Oc3c(NC(=O)c4ccc(-c5nccs5)cc4)cccc3C(=O)N([C@@H](C)CO)C[C@H]2C)cc1`: “inactive”; `COc1ccc(NC(=O)N(C)C[C@H]2OCCCC[C@H](C)Oc3ccc(NC(=O)NC4CCCCC4)cc3C(=O)N([C@@H](C)CO)C[C@H]2C)cc1`: “inactive”.

As to `CO[C@@H]1CN(C)C(=O)c2ccc(NC(=O)C3CC3)cc2OC[C@H](C)N(C(=O)CN2CCOCC2)C[C@H]1C`, the growth inhibition call is “inactive”. For `COc1ccccc1CNC(=O)C[C@H]1CC[C@H]2[C@@H](COC[C@@H](O)CN2C(=O)Nc2ccc(Cl)cc2)O1` the value was “inactive”; for `C[C@@H]1CCCCO[C@H](CN(C)C(=O)Nc2ccc3c(c2)OCO3)[C@H](C)CN([C@H](C)CO)C(=O)c2cc(NS(=O)(=O)c3ccc(F)cc3)ccc2O1`, “inactive”. For `C[C@@H]1CN([C@@H](C)CO)C(=O)c2cccc(NC(=O)Nc3ccc(C(F)(F)F)cc3)c2O[C@H]1CN(C)C(=O)Nc1ccc2c(c1)OCO2` the value was “inactive”; for `C[C@H]1CN([C@@H](C)CO)C(=O)c2cc(C#CC3(O)CCCC3)cnc2O[C@@H]1CN(C)S(C)(=O)=O`, “inactive”; for `C[C@H]1CN([C@@H](C)CO)C(=O)c2cc(NC(=O)Nc3ccc(C(F)(F)F)cc3)ccc2O[C@H]1CN(C)Cc1ccc2c(c1)OCO2`, “active”. For `C[C@@H]1CN([C@@H](C)CO)C(=O)CCCn2nncc2CO[C@H]1CN(C)C(=O)Nc1cccc(C(F)(F)F)c1` the value was “inactive”; for `N#CCN1CCSCC1`, “inactive”.

As for `CN1C(=O)c2cc(NS(=O)(=O)c3ccc(F)cc3)ccc2OC[C@H]2O[C@H](CC(=O)NCC(F)(F)F)CC[C@H]21`, the growth inhibition call is “inactive”.

Regarding `CC1(C)C(C(=O)O)N2C(=O)CC2S1(=O)=O` (configuration not stated), the growth inhibition call was “inactive”. As for `C[C@@H]1CN([C@@H](C)CO)C(=O)CCCn2cc(nn2)CO[C@H]1CN(C)C(=O)C1CC1`, the growth inhibition call was “inactive”. As for `COC1(NC(=O)C(C(=O)[O-])c2ccc(O)cc2)C(=O)N2C(C(=O)[O-])=C(CSc3nnnn3C)COC21.[Na+].[Na+]` (configuration not stated), the growth inhibition call is “active”. Take `Cc1ccc(S(=O)(=O)N(c2cccc(-n3cc(CCC(=O)NO)nn3)c2)S(=O)(=O)c2ccc(C)cc2)cc1`: the growth inhibition call was “active”. Take `C[C@H]1CCCCO[C@H](CN(C)CC2CCCCC2)[C@@H](C)CN([C@@H](C)CO)C(=O)c2cc(NC(=O)CCC(F)(F)F)ccc2O1`: the growth inhibition call is “inactive”. Regarding `C[C@H](CO)N1C[C@H](C)[C@H](CN(C)C(=O)Nc2ccc3c(c2)OCO3)Oc2ncc(C#CC(C)(C)O)cc2C1=O`, the growth inhibition call is “inactive”.

Regarding `CS(=O)(=O)N1CCC2(CC1)OCCO2`, the growth inhibition call is “inactive”. For `CSc1ccc2c(c1)N(CCC1CCCCN1C)c1ccccc1S2.Cl` (configuration not stated) the value was “inactive”. For `O=C(C[C@H]1CC[C@H]2[C@@H](COC[C@@H](O)CN2C(=O)Nc2ccc(C(F)(F)F)cc2)O1)NCCc1ccncc1`, the growth inhibition call is “active”. Next, `C[C@H](CO)N1C[C@H](C)[C@@H](CN(C)C(=O)Nc2ccc(C(F)(F)F)cc2)Oc2ccc(NC(=O)CCC(F)(F)F)cc2C1=O`: “active”; `Cc1cc(=O)c(C(=O)N[C@@H](C(=O)N[C@@H]2C(=O)N3C(C(=O)O)=C(CSc4nnnn4C)CS[C@H]23)c2ccc(O)cc2)c[nH]1`: “active”. Next, `C[C@H]1CNC(=CC(=O)c2ccccc2)C(=O)N1`: “inactive”; `COc1ccc(NC(=O)N(C)C[C@H]2Oc3c(NC(=O)c4cc(C)nn4C)cccc3C(=O)N([C@H](C)CO)C[C@H]2C)cc1`: “inactive”. Next, `COc1ccc([Si](C)(C)[C@H]2[C@H](CC(=O)N3CCC[C@H]3CO)O[C@@]3(C(=O)N(Cc4ccc(N5CCCCC5=O)cc4)c4ccccc43)[C@@H]2C)cc1`: “inactive”; `CC(=O)O`: “inactive”; `C[C@@H]1CN([C@@H](C)CO)S(=O)(=O)c2ccc(C#Cc3ccncc3)cc2O[C@H]1CN(C)C(=O)C1CCOCC1`: “inactive”.

As for `CNC1CCC(c2ccc(Cl)c(Cl)c2)c2ccccc21.Cl` (configuration not stated), the growth inhibition call was “active”.

As for `O=C(O)c1cn(C2CC2)c2cc(N3CCC(O)(COc4ccc(N5C[C@H](CO)OC5=O)cc4F)CC3)c(F)cc2c1=O`, the growth inhibition call was “inactive”.

For `CCCCCCCCCCCCCCCC(=O)OC1C(SC)OC(C(NC(=O)C2CC(CCC)CN2C)C(C)Cl)C(O)C1O.Cl` (configuration not stated), the growth inhibition call is “inactive”. Regarding `COc1cc(Cc2cc3c(c(CCc4ccccc4)n2)[Si](C(C)C)(C(C)C)OC3)cc(OC)c1OC`, the growth inhibition call is “inactive”. Turning to `Cc1ccc(S(=O)(=O)Nc2cccc3c2O[C@H](CN(C)S(=O)(=O)c2cn(C)cn2)[C@@H](C)CN([C@H](C)CO)C3=O)cc1`, the growth inhibition call is “inactive”. For `COCC#Cc1ccc2c(c1)O[C@H](CN(C)C(=O)c1ccccc1F)[C@@H](C)CN([C@@H](C)CO)S2(=O)=O` the value was “inactive”. In the case of `CCCN(C)C[C@@H]1OCCCC[C@@H](C)Oc2ccc(NC(=O)Nc3ccc(C(F)(F)F)cc3)cc2C(=O)N([C@H](C)CO)C[C@@H]1C`, the growth inhibition call was “inactive”. For `C[C@H](CO)N1C[C@H](C)[C@@H](CN(C)Cc2ccc(C(F)(F)F)cc2)Oc2ccc(NC(=O)Nc3ccc(F)cc3)cc2CC1=O` the value was “inactive”; for `C[C@@H]1CN([C@@H](C)CO)C(=O)c2cccc(NC(=O)c3ccc(-c4nccs4)cc3)c2O[C@H]1CN(C)S(=O)(=O)c1cn(C)cn1`, “inactive”. For `C[C@@H]1CN([C@@H](C)CO)C(=O)Cc2cc(NC(=O)Cc3cn(C)c4ccccc34)ccc2O[C@H]1CN(C)Cc1ccc(Oc2ccccc2)cc1` the value was “inactive”.
